We go through eight compounds from PubChem BioAssay (NCI).

Test in all cases: NCI-60 one-dose screen, 48 h (100 = growth as untreated, 0 = no growth, -100 = all killed)
Details in all cases: 10 µM

Assay [1] has as its system HCT-15 colon.
In assay [2] the test system is HT29 colon.
Assay [3] deals with SNB-75 CNS.
The test system of assay [4] is SNB-19 CNS.
The subject of assay [5] is U251 CNS.
Assay [6] has as its system PC-3 prostate.
Assay [7] deals with SK-MEL-5 melanoma.
Assay [8] has as its system UACC-62 melanoma.
Assay [9] has as its system LOX IMVI melanoma.
The subject of assay [10] is SK-MEL-28 melanoma.
The test system of assay [11] is SK-MEL-2 melanoma.
The test system of assay [12] is EKVX NSCLC.
Assay [13] relates to SN12C renal.
Assay [14] has as its system TK-10 renal.
Assay [15] concerns ACHN renal.
Assay [16] deals with CAKI-1 renal.
Assay [17] concerns A498 renal.
For assay [18], the system named is CCRF-CEM leukemia.
Assay [19] deals with MOLT-4 leukemia.
For assay [20], the system named is UO-31 renal.

Each structure is given as a SMILES string. The panel holds about 83,000 compounds, 20% with a hit somewhere; the sample as a whole holds those more often.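 A percent growth of 40 corresponds to 60% growth inhibition; 0 means no net growth; -100 means all cells died. Active threshold: below 10.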 A number with no mark means an inactive call. Activity calls are given as the source filed them.

For `COc1cc2c3c(n(CCCn4ccnc4)c(=O)c2cc1OC)-c1nc2c(cc1C3=O)OCO2`, the growth was 52.1% in assay [1]; 31.5% in assay [2]; 82.8% in [3]; 25.6% in assay [4]; 20.9% in assay [5]; 60.4% in [6]. Besides, the growth is 7.02% (active) in assay [7]; 4.19% (active) in assay [8]; 0.388% (active) in assay [9]; 80.9% in assay [10]; 123% in assay [11]; 91.6% in [12]. The growth in [13] was 19.7%; in assay [14], 110%; in assay [15], 3.67% (active); in [16], 10.2%; in assay [17], 118%; in [18], 18.5%. Further, the growth in assay [19] was 20.9%.
Take `COc1ccc(OC)c(/C=N/NC(=O)c2ccc3nc(-c4ccc(Cl)cc4)[nH]c3c2)c1`: the growth is 41.8% in assay [1]; 79.7% in assay [2]; 72.8% in [3]; 54.3% in [4]; 74.3% in assay [5]; 41.5% in assay [6]. Further, the growth is 31.2% in [7]; 75.7% in assay [8]; 65.4% in assay [9]; 85.4% in assay [10]; 103% in [11]; 57.5% in [12]. The growth is 68% in assay [20]; 89.1% in assay [14]; 46.9% in assay [15]; 61.6% in [16]; 43.8% in [17]; 43.9% in assay [18]. Moreover, the growth in [19] is 41.1%.
Consider `Cc1cccc(-c2nc(Nc3ccccc3C(=O)O)c3ccccc3n2)c1`, for which the growth in [1] is 14.3%; in assay [2], 39.7%; in assay [3], 55.3%; in assay [4], 21.2%; in [5], 26.6%; in [6], 29.5%. The growth in assay [7] was 6.01% (active); in assay [8] it was 28%; in [9], 36.4%; in assay [10], 50%; in assay [11], 66%; in [12] it was 21%. Further, the growth in [13] is 40.7%; in assay [14] it was 85.8%; in assay [15] it was 36.4%; in assay [16] it was 52.4%; in assay [17] it was 47.6%; in assay [18], 17.8%. Also, the growth in [19] is 34.3%.
In the case of `O=c1cc(-c2ccccc2)oc2cc(OCCCNCc3ccccc3)cc(O)c12`, the growth is -67.1% (active) in assay [1]; -59.7% (active) in assay [2]; 23.9% in [3]; 48.2% in assay [4]; -79.8% (active) in assay [5]; -0.767% (active) in assay [6]. Moreover, the growth in [7] is -99.6% (active); in [8], -55.7% (active); in [9], -97.8% (active); in assay [10], -88.8% (active); in assay [11] it was -81.4% (active); in assay [12] it was 8.87% (active). Besides, the growth was -9.86% (active) in assay [20]; 3.03% (active) in [15]; -24% (active) in [16]; -14.5% (active) in assay [17]; 10.1% in [18]; -13% (active) in assay [19].
With `Cc1ccc(-c2cc(-c3cc4ccccc4nc3Cl)[nH]c(=O)n2)cc1`, the growth is -39.8% (active) in assay [1]; -15.9% (active) in assay [2]; -17.2% (active) in [3]; 3.61% (active) in assay [4]; -23.5% (active) in assay [5]; 20.7% in assay [6]. Moreover, the growth in assay [7] was 18.1%; in assay [8], 19.3%; in assay [9], -82.4% (active); in assay [10] it was 43.3%; in assay [11], 41%; in assay [12], 27.4%. The growth in assay [13] was 0.368% (active); in assay [14], 26.3%; in assay [15] it was 38.6%; in assay [17] it was 57.3%; in assay [18] it was -30.1% (active); in assay [19], -21.6% (active).
In the case of `O=C1Nc2cc(Cl)ccc2/C1=C/c1cccc(OCc2ccccc2)c1`, the growth in assay [1] was -24.8% (active); in assay [2], -43.8% (active); in [3], 16.8%; in assay [4] it was 0.636% (active); in assay [5] it was -64.6% (active); in assay [6], 6.84% (active). The growth in assay [7] was -98% (active); in [8] it was -32.6% (active); in assay [9] it was -82.6% (active); in [10], 4.09% (active); in assay [11] it was -31.8% (active); in assay [12] it was 11.3%. The growth in assay [13] was -26.7% (active); in [14] it was 33.6%; in [15] it was 9.76% (active); in assay [16], 9.35% (active); in assay [17], 49.9%; in assay [18], 0.155% (active). Besides, in assay [19], the growth is 5.59% (active).
As to `Nc1nc(-c2ccccc2)cc(-c2cc3ccccc3nc2Cl)n1`, the growth in assay [1] is 55.9%; in [2], 102%; in [3], 71.4%; in [4], 73.4%; in assay [5], 63.4%; in assay [6] it was 76.9%. The growth in assay [7] is 92.9%; in assay [8], 83.3%; in [9] it was 45%; in [10] it was 103%; in assay [11], 97.1%; in assay [12] it was 80.1%. Also, the growth was 83% in assay [13]; 89.1% in [15]; 80.1% in assay [16]; 108% in assay [17]; 1.2% (active) in assay [18]; 59.2% in [19].
Take `CC(=O)OC[C@@]1(C)C2CC[C@]3(C)C(CC=C4C5CC(C)(C)CC[C@]5(C(=O)Nc5ccccc5)CC[C@]43C)[C@@]2(C)C[C@@H](OC(C)=O)[C@@H]1OC(C)=O` (stereo partly drawn): the growth in assay [1] was 25.1%; in [2], 28.5%; in assay [3], 58.4%; in assay [4] it was 39.9%; in assay [5], 39.9%; in assay [6], 27.7%. Further, the growth in [7] is 2.74% (active); in assay [8], 31%; in assay [9], 3.23% (active); in assay [10], 59.2%; in assay [11] it was 35.4%; in [12], 26.8%. Further, the growth was 33.1% in assay [20]; 53.1% in assay [14]; 34.4% in assay [15]; 37.2% in assay [16]; 64.6% in assay [17]; 29.7% in [18].
